Experiments:
Test in all cases: log2 ratio of Biotin-Ahx-Ub-VS probe labelling (fragment/DMSO); higher = less target engagement (more negative = stronger competition), active = hit call of the paper (q ≤ 0.05, log2 ratio ≤ -1)
Conditions in all cases: compound concentration: 200 uM; treatment time: 3 h
USP9X = USP9X (UniProt Q93008)
Outline: (§1)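 Labelled DUBs from HEK293T lysate were NeutrAvidin-enriched, digested with LysC and trypsin, and run by diaPASEF LC-MS/MS. Before that, each 495 µg sample in Tris/CHAPS/IGEPAL buffer with protease inhibitors was treated in triplicate with fragment at 200 µM or vehicle for 3 h, then with Biotin-Ahx-Ub-VS at 0.5 µM final for 1 h. Values are average log2 ratios of fragment over vehicle by unpaired t-test, based on global-median-normalised Spectronaut label-free quantities from proteins with ≥2 unique peptides.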

UniProt O00487 = molecular target: UniProt O00487
Outline: as §1

UniProt O00507 = molecular target: UniProt O00507
Sequence of UniProt O00507 (O00507 whole entry): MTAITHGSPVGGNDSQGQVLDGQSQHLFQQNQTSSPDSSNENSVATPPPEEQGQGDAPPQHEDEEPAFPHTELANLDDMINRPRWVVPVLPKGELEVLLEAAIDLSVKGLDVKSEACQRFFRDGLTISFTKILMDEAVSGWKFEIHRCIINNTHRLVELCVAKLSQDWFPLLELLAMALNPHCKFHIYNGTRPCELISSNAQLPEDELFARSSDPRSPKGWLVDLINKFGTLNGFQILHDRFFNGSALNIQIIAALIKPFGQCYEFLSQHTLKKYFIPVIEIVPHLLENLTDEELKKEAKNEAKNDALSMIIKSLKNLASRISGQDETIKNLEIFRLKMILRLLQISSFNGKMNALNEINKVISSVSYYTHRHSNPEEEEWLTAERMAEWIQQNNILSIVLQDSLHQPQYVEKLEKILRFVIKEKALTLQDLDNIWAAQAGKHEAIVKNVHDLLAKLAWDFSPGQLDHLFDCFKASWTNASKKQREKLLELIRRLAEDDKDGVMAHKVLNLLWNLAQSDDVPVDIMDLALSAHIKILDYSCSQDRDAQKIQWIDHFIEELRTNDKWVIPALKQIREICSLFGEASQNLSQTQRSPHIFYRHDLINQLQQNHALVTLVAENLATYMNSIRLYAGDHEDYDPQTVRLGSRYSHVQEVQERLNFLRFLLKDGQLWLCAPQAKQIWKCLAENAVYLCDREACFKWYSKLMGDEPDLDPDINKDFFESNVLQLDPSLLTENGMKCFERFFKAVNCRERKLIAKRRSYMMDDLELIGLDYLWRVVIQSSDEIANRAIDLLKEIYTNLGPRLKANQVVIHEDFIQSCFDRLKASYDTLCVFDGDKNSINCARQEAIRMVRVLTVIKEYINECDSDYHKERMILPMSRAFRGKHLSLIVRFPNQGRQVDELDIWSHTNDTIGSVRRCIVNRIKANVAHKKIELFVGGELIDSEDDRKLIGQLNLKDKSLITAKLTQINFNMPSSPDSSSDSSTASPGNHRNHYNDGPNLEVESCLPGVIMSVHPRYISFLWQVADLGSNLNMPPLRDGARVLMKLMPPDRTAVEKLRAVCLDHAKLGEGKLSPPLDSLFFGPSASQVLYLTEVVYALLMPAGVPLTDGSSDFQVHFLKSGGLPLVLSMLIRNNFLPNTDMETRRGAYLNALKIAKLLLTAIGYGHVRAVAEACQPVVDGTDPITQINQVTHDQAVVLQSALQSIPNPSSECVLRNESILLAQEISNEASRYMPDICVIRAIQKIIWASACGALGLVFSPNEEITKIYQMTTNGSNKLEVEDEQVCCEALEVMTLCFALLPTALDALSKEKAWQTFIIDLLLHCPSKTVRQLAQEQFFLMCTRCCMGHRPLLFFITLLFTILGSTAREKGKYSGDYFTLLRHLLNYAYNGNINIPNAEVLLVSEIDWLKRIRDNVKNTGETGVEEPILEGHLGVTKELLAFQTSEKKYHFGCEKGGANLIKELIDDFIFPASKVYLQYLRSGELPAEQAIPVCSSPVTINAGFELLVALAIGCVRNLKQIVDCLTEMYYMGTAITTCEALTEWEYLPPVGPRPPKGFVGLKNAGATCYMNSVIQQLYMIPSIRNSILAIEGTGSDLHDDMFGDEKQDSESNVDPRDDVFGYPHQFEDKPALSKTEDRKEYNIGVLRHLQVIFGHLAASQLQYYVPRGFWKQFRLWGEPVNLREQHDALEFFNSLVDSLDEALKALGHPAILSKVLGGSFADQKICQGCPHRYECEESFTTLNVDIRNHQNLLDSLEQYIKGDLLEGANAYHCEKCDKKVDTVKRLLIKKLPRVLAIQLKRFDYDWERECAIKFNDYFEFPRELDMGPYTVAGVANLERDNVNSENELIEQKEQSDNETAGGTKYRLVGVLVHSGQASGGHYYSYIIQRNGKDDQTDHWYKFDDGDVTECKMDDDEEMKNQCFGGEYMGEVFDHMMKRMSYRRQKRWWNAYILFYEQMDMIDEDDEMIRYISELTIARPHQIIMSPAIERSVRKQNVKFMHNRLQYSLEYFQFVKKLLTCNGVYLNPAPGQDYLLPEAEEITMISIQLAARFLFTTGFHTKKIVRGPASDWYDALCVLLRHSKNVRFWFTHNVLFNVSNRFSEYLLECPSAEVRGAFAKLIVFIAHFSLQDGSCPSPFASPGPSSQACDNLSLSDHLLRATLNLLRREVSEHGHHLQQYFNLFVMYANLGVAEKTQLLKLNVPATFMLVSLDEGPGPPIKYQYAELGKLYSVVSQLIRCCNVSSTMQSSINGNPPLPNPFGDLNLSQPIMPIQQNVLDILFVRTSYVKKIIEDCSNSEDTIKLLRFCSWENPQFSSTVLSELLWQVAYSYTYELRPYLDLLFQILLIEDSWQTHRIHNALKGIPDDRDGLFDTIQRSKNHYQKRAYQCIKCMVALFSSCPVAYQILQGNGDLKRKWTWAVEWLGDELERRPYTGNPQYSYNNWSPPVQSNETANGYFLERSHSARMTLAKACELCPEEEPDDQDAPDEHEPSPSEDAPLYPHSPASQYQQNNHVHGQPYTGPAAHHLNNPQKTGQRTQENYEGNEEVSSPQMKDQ
Outline: as §1

UniProt P51784 = molecular target: UniProt P51784
Outline: as §1

UniProt Q5T2D3 = molecular target: T1, UniProt Q5T2D3
T1 sequence (whole entry): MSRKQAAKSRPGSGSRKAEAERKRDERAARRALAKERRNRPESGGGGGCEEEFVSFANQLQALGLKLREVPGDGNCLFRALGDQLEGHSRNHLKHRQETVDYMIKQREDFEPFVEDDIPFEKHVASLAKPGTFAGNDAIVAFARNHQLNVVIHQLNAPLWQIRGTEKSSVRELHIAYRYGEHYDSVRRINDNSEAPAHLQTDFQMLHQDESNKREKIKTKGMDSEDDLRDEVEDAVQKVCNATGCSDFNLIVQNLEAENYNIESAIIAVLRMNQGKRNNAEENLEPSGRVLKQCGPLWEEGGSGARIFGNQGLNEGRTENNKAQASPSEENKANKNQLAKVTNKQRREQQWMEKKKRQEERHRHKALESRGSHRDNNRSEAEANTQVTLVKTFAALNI
Outline: as §1

UniProt Q8TE49 = molecular target: T2, UniProt Q8TE49
T2 sequence (whole entry): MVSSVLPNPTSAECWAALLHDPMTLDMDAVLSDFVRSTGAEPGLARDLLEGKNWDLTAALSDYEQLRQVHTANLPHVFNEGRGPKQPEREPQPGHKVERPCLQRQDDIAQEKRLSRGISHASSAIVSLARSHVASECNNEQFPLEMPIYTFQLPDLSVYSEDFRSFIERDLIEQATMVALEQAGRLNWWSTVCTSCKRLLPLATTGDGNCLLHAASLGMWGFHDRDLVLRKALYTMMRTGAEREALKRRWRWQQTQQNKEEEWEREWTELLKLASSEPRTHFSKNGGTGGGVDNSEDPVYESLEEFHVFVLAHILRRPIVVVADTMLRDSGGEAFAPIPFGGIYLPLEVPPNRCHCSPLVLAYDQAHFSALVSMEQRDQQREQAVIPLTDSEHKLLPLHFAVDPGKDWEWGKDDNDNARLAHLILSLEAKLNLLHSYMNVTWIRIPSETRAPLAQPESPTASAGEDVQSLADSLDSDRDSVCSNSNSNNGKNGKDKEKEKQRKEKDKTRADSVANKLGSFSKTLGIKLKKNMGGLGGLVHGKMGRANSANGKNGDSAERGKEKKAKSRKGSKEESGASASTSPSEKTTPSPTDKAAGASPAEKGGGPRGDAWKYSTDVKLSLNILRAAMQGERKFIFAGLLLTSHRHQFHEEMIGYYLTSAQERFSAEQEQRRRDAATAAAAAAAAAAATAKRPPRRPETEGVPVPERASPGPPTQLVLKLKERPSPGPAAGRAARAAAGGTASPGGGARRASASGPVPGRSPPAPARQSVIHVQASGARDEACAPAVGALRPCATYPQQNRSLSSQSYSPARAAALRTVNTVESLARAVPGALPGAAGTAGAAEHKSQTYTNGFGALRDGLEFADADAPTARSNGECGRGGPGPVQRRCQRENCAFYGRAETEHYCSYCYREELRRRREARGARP
Outline: as §1

UniProt Q9P2H5 = molecular target: T3, UniProt Q9P2H5
T3 sequence (whole entry): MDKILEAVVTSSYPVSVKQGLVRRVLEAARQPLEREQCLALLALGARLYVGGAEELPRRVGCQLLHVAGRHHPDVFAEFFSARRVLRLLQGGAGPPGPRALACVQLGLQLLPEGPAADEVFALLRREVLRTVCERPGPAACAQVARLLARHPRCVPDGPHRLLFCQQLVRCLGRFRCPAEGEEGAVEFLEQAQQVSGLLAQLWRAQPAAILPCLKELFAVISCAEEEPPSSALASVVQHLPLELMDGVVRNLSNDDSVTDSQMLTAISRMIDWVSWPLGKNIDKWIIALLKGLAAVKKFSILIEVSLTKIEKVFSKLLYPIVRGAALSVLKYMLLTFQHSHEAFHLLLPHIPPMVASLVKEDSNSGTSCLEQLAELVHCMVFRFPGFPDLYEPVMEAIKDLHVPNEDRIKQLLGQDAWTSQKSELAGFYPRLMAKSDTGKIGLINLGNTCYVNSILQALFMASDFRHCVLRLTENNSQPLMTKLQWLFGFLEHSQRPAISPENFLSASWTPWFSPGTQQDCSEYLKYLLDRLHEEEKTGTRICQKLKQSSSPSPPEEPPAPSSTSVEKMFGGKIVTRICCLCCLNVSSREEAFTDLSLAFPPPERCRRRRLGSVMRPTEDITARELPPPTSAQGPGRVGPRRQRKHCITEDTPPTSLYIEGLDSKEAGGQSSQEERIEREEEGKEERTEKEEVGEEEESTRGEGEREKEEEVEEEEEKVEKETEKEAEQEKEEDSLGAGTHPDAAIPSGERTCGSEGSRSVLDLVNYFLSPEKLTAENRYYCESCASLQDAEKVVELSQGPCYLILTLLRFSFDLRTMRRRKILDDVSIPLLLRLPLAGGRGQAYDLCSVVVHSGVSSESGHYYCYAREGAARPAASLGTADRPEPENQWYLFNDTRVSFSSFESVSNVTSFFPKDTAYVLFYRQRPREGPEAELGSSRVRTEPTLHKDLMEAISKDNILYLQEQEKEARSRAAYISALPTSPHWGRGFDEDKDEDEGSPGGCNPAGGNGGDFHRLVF
Outline: as §1

UniProt Q9UGI0 = molecular target: T4, UniProt Q9UGI0
T4 sequence (whole entry): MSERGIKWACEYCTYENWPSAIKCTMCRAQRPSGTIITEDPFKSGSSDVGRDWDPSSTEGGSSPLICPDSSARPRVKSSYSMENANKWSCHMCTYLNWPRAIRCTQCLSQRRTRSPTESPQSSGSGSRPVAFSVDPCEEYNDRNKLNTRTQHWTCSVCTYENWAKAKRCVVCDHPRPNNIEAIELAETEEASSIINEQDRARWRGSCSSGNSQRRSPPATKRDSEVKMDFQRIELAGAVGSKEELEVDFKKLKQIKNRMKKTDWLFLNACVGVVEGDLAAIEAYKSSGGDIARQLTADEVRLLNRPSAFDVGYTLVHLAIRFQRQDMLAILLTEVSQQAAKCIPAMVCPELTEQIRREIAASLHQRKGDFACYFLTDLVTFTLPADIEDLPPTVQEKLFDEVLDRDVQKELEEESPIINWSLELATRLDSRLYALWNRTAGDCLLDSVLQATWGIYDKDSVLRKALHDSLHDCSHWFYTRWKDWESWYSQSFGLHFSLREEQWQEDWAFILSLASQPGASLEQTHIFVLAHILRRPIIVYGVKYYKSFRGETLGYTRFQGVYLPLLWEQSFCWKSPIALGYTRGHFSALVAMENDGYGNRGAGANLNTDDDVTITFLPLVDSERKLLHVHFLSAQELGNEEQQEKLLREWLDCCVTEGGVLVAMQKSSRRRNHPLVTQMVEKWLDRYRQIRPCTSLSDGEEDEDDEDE
Outline: as §1

YOD1 = molecular target: T5, YOD1 (UniProt Q5VVQ6)
T5 sequence (whole entry): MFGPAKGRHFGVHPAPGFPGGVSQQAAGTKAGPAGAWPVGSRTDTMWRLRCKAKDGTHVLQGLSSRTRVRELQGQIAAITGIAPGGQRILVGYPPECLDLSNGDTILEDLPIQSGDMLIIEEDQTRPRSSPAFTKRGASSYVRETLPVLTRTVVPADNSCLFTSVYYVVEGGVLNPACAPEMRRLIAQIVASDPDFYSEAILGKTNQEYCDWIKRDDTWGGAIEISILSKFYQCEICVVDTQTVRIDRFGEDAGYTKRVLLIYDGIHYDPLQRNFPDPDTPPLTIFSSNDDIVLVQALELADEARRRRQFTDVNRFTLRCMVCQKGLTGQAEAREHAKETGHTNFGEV
Outline: as §1

Measured: log2 ratio of Biotin-Ahx-Ub-VS probe labelling

Sequence of USP9X (Q93008 whole entry, the tested form may be a part): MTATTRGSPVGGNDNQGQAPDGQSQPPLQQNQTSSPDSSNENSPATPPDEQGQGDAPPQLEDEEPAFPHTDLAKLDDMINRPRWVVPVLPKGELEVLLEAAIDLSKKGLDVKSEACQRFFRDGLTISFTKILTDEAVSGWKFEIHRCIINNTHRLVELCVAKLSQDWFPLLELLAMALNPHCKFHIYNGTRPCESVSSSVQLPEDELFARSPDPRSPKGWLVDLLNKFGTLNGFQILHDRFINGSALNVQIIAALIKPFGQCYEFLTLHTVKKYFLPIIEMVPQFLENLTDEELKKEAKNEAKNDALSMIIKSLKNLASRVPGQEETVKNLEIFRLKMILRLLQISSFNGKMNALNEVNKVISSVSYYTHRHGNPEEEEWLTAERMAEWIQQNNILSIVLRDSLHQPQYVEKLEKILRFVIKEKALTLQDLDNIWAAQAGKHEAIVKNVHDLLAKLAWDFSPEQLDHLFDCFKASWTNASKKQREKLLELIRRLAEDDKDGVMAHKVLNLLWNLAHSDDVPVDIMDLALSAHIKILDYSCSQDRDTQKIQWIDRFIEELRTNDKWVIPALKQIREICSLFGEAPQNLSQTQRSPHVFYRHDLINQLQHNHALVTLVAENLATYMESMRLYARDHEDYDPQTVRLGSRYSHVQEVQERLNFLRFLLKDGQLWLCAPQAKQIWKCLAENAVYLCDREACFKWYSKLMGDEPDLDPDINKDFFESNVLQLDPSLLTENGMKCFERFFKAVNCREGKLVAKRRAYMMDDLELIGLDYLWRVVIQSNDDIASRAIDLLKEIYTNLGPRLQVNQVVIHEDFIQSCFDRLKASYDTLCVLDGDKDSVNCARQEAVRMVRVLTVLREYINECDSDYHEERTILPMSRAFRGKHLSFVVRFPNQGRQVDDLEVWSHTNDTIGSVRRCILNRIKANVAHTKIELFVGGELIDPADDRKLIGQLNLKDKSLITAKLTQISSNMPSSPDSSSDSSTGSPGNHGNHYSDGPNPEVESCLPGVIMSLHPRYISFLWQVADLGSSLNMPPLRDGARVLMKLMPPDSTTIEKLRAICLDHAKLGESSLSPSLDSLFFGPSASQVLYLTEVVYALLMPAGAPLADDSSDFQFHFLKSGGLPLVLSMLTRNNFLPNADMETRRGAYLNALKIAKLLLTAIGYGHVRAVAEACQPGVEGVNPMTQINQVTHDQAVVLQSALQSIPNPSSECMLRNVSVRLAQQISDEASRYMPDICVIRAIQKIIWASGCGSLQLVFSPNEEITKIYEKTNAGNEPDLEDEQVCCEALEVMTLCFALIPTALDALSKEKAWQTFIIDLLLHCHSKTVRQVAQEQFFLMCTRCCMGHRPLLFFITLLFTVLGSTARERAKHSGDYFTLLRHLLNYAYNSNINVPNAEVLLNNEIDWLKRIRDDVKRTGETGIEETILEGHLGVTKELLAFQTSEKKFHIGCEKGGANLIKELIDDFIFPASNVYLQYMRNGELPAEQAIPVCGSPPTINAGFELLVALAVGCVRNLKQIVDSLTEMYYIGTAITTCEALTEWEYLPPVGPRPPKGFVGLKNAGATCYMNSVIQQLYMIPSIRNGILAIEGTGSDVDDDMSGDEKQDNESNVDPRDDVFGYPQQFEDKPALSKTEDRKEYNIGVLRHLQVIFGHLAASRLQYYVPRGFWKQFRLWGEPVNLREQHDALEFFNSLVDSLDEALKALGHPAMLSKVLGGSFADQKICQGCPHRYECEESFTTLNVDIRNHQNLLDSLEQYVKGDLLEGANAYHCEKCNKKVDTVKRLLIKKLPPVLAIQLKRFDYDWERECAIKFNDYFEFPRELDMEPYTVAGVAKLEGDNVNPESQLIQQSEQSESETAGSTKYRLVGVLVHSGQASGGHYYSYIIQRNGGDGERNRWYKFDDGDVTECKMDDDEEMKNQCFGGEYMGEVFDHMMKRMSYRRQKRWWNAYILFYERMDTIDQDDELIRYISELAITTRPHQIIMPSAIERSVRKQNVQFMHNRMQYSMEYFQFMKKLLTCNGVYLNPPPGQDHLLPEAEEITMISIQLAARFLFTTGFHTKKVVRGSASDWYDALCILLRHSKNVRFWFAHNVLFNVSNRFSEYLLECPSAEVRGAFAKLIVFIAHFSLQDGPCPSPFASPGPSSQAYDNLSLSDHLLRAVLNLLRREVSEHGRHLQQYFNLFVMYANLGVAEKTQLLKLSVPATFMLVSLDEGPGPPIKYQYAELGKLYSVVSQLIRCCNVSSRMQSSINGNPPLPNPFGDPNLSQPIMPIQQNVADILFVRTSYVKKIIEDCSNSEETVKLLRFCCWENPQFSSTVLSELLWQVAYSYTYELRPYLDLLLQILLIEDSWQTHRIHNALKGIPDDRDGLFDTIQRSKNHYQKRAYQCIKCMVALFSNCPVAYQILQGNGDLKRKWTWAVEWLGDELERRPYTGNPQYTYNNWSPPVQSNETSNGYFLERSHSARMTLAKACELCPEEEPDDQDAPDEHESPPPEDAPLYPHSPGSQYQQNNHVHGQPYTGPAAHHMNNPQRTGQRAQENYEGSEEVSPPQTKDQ

Cc1ccc2nnc(CNC(=O)CCl)n2c1
inactive: USP9X 0.0675 | UniProt O00487 -0.0931 | UniProt O00507 0.487 | UniProt P51784 -0.0917 | UniProt Q5T2D3 -0.119 | UniProt Q8TE49 -0.36 | UniProt Q9P2H5 -0.342 | UniProt Q9UGI0 0.244 | YOD1 0.241
